# PubChem BioAssay (Tox21)
# Results filed as inconclusive are left out. Where a call stands in place of a potency, no number is given. The source made the active and inactive calls. Calls follow the shape of the dose curve; as a rule, active = well fitted cell-killing curve with a large enough effect in the repeat runs; inconclusive = weak or mixed curves, or effect the other way; inactive = no such curve, though single readings can be large or run the other way.
# Experiment: qHTS assay for identifying genotoxic compounds that show differential cytotoxicity against isogenic chicken DT40 cell lines with known DNA damage response pathways - Rev3 mutant cell line (AID 743014); also: nearly all actives have a fitted effect of over 55% in size
# Conditions: chicken DT40 Rev3-/- viability, CellTiter-Glo, 40 h; series mostly up to 68.4 µM
# Potency is read from the fitted curve at half-maximal effect.
row,Structure (SMILES),Potency
1,COC1=C(OC)C(=O)C(C/C=C(\C)CC/C=C(\C)CC/C=C(\C)CC/C=C(\C)CC/C=C(\C)CC/C=C(\C)CC/C=C(\C)CC/C=C(\C)CC/C=C(\C)CCC=C(C)C)=C(C)C1=O,inactive
2,CCCCCCCCCCCCCC(=O)OCC(COP(=O)([O-])OCC[N+](C)(C)C)OC(=O)CCCCCCCCCCCCC (configuration not stated),inactive
3,CCCCCN=C(N)N/N=C/c1c[nH]c2ccc(OC)cc12,inactive
4,CCN(CC)CCn1c(=O)c(Cc2ccc(OC)cc2)nc2ccccc21,29.8 µM (active)
5,CN1[C@@H](CC(=O)c2ccccc2)CCC[C@H]1C[C@H](O)c1ccccc1,inactive
6,CC[C@H]1OC(=O)C[C@@H](O)[C@H](C)[C@@H](O[C@@H]2O[C@H](C)[C@@H](O[C@H]3C[C@@](C)(O)[C@@H](O)[C@H](C)O3)[C@H](N(C)C)[C@H]2O)[C@@H](CC=O)C[C@@H](C)C(=O)/C=C/C(C)=C/[C@@H]1CO[C@@H]1O[C@H](C)[C@@H](O)[C@@H](OC)[C@H]1OC,inactive
7,O=C1CC[C@@H](C(=O)N[C@H]2C[C@@H]2c2ccccc2)N1,inactive
8,CO[C@H]1C[C@H](O[C@H]2[C@H](C)[C@@H](O[C@@H]3O[C@H](C)C[C@H](N(C)C)[C@H]3O)[C@@H](C)C[C@]3(CO3)C(=O)[C@H](C)[C@@H](O)[C@@H](C)[C@@H](C)OC(=O)[C@@H]2C)O[C@@H](C)[C@@H]1O,inactive
9,O=C(O)c1cc(O)c2c(c1)[C@H]([C@H]1c3cc(C(=O)O)cc(O)c3C(=O)c3c(O[C@@H]4O[C@H](CO)[C@@H](O)[C@H](O)[C@H]4O)cccc31)c1cccc(O[C@@H]3O[C@H](CO)[C@@H](O)[C@H](O)[C@H]3O)c1C2=O,inactive
10,CCOc1ccc(NC(=S)Nc2ccc(OCC)cc2)cc1,inactive
11,Oc1ccc(Cl)cc1C1CCCC1,15.4 µM (active)
12,NS(=O)(=O)c1cc(Cl)c(Cl)c(S(N)(=O)=O)c1,inactive
13,C=C1C(=C/C=C2\CCC[C@]3(C)[C@@H]([C@H](C)CCCC(C)C)CC[C@@H]23)C[C@@H](O)C[C@@H]1O,13.3 µM (active)
14,CN[C@H](CC(C)C)C(=O)N[C@H]1C(=O)N[C@@H](CC(N)=O)C(=O)N[C@H]2C(=O)N[C@H]3C(=O)N[C@H](C(=O)N[C@@H](C(=O)O)c4cc(O)cc(O)c4-c4cc3ccc4O)[C@H](O)c3ccc(c(Cl)c3)Oc3cc2cc(c3O[C@@H]2O[C@H](CO)[C@@H](O)[C@H](O)[C@H]2O[C@H]2C[C@](C)(N)C(O)[C@H](C)O2)Oc2ccc(cc2Cl)[C@H]1O (some centres not stated),inactive
15,O=C1c2c(O)cccc2[C@H]([C@@H]2O[C@H](CO)[C@@H](O)[C@H](O)[C@H]2O)c2cc(CO)cc(O)c21,inactive
16,Cc1ccc(C(C)(C)c2ccc(C)cc2)cc1,inactive
17,Cc1cccc(C)c1NC(=O)C1CCCCN1C (configuration not stated),inactive
18,CC(=NCc1ccccc1)c1ccccc1O,inactive
19,CC(=O)OCC(=O)[C@@]1(O)CC[C@H]2[C@@H]3C[C@H](C)C4=CC(=O)C=C[C@]4(C)[C@H]3[C@@H](O)C[C@@]21C,inactive
20,CCCCCCCCCCCCCCCCCCOCC(COP(=O)([O-])OCC[N+](C)(C)C)OC (configuration not stated),inactive
21,CC12CCC(C[N+](C)(CCC[N+](C)(C)C)C1)C2(C)C (configuration not stated),inactive
22,CSCCC(N)C(=O)O (configuration not stated),inactive
